ALR inh = inhibitors of human ALR sulfhydryl oxidase, primary screen, biochemical, H2O2 detection, HRP-luminol luminescence, single point; AID 485317, 2010; inhibition, % (concentration not given with the values); purified ALR, DTT oxidation; actives 3.8% (n = 290,000); FAD-linked sulfhydryl oxidase ALR (Homo sapiens), P55789;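 active = mean replicate inhibition above about 79%, with every replicate also reaching it, limit read from the data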
Target sequence (P55789 whole entry, looked up): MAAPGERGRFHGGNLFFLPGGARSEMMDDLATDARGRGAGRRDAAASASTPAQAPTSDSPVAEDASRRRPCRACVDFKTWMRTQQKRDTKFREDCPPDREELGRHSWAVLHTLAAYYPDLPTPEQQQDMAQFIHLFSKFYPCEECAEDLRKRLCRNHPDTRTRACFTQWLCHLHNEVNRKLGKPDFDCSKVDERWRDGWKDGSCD
HIF act = HIF pathway transcriptional activators, primary screen, cell-based, U2OS HRE-luciferase, luminescence; U2OS HRE-luciferase reporter; normalized: DMSO 0%, desferrioxamine 100%; activation, % at 7.5 µM (by protocol); actives 0.32% (n = 300,000); AID 1910, 2009;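 active = mean activation of at least 10% of the iron chelator positive control signal, with at least half of replicates also reaching 10%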
M18AAP inhibitor = PfM18AAP inhibitors, malaria aminopeptidase, primary screen, biochemical, QFRET, recombinant enzyme. inhibition, % at 7.35 µM. H-Glu-NHMec fluorogenic cleavage. actives 1.2% (n = 290,000). AID 1822, 2009. M18 aspartyl aminopeptidase (Plasmodium falciparum 3D7);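 active = inhibition above the campaign mean inhibition over all tested compounds plus 3 SD, cut at about 28% in these data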;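 note: 0% = plate median of test compound wells and 100% = 2 mM ZnCl2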
SUMO Mot1 rescue = yeast Mot1-301 growth rescue at high temperature, primary screen, SUMOylation pathway inhibitor project, S. cerevisiae, ATP luminescence, 38.5C; S. cerevisiae Mot1-301 growth rescue; percent above DMSO median, 100 means doubled; growth rescue, % at 18.8 µM; actives 1% (n = 320,000); AID 2716, 2010;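 active = every valid replicate shows activation above 250% relative to neutral control wells; inactive = the rest, any valid replicate at or below 250%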;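 note: OY570 slx delta 5 strain wells were the positive control but not used for scaling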
Mot1 SUMO dose = growth restoration of Mot1-301 yeast on galactose, dose response, SUMO pathway inhibitor project, whole organism, S. cerevisiae, ATP luminescence, cherry-picked samples | shares compounds with SUMO Mot1 rescue | S. cerevisiae Mot1-301 galactose growth, 24 h; -100 = growth of slx-deleted rescue strain | growth activity, percent, % at 42 µM | 2,300 tested, under 10 active | AID 493004, 2010;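 active = Signal drops as the depositor expects, and the fitted half-maximal dose is no more than ten times the top valid tested dose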;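 note: more negative values mean stronger growth rescue toward the control strain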
Active calls of the source: *; . = no result given; + = active, no number; ! = not active in a repeat; [ ] = remark or other dose. Compounds with a hit are over-represented: about 5.3% of the library has one in this group of screens.

SMILES	ALR inh	HIF act	M18AAP inhibitor	SUMO Mot1 rescue	Mot1 SUMO dose
N#Cc1c(-c2ccccc2)nc(SCC(=O)NC2CCCCC2)[nH]c1=O	55.2	0.2	9.9	14.0	.
COc1cccc(/C(C)=N/Nc2ccc(S(=O)(=O)N3CCCCC3)cn2)c1	-2.5	.	.	21.4	.
O=C(CN(C(=O)CSc1nc2ccccc2o1)c1ccccc1F)NC1CCCCC1	-6.0	0.2	-5.0	-24.1	.
Cc1nn(-c2ccccc2)c2sc(C(=O)O)cc12	32.8	-1.5	-10.1	.	.
CCNc1ccc(S(=O)(=O)N(C)C)cc1NCC(=O)Nc1ccccc1Br	-28.9	-0.2	8.2	986.6*	0.0
CN(C)c1ccc(C(=S)Nc2ccccc2)cc1	.	-3.1	-0.6	215.4	.
CCOc1ccc(N2CC(C(=O)OC)CC2=O)cc1 (stereo not given)	4.1	-0.4	-0.8	385.3*	-0.6
CCN(CC)CC(=O)Nc1ccc(Oc2ccc(NC(=O)CN(CC)CC)cc2)cc1	-9.1	-0.1	-1.5	371.2*	0.6
O=C(CN1c2ccccc2Sc2ccccc21)N/N=C/c1ccc(Cl)cc1Cl	-5.0	-0.1	3.2	453.5*	0.6[21 µM]
CCOC(=O)C1CCN(CC(O)COc2ccc(C(C)(C)C)cc2)CC1 (stereo not given)	-24.0	-0.2	-0.9	376.4*	0.0
CCc1cc2c(=O)c(-c3nc4ccccc4n3C)c(C)oc2c(CN2CCOCC2)c1O	2.5	-0.2	-0.3	519.9*	-0.7
COc1ccc(CNC(=O)CN2C(=O)COc3ccc(S(=O)(=O)N4CCOCC4)cc32)cc1	-3.9	-0.3	2.3	151.2	.
Cc1cc(Br)c(NC(=O)c2c(-c3c(Cl)cccc3Cl)noc2C)c(Br)c1	-4.9	1.0	-2.3	12.4	.
O=c1onc(-c2ccc(Cl)cc2)n1Cc1ccc(F)cc1	21.3	0.2	1.1	-7.6	.
O=C(OCC#CCSc1nnc(-c2ccccc2)o1)c1cc2ccccc2o1	-0.1	0.4	3.9	581.7*	0.2
O=C(CCc1ccc(S(=O)(=O)N2CCOCC2)cc1)Nc1ccc(F)c(F)c1F	-4.0	.	.	-16.2	.
CC[C@]12c3[nH]c4ccccc4c3CCN1C(=O)C(CC(=O)NCCCOC)C[C@@H]2C(=O)N1CCN(C(=O)c2ccco2)CC1 (stereo not given in full)	.	.	.	10.0	.
C[C@]12CC[C@H]3C(=CCc4cc(O)ccc43)[C@@H]1CCC2=O	93.8*	1.5	0.4	538.1*!	0.1
O=C1CCC(/C=C/c2ccccc2)=NN1Cc1ccc(Cl)c(Cl)c1	-2.2	-0.4	0.6	659.1*	0.5
Cc1cc(/C=N/NC(=O)c2ccsc2)c(C)n1-c1cnccn1	2.9	0.5	3.3	555.2*	0.2
CNC(=O)COC(=O)c1cc(-c2ccco2)nc2ccccc12	10.4	0.3	6.2	+	-0.1
Cc1nn(-c2ccc(N3CCCCC3)nn2)c(C)c1CCC(=O)Nc1ccc(F)c(F)c1	-6.7	2.9	1.3	35.3	.
COc1ccc(OC)c(N(CC(=O)N2CCCC2)S(=O)(=O)c2ccccc2)c1	2.1	-37.1	-4.5	468.8*	0.8
CC(C)NC(=O)/C=C/C(=O)O	-4.6	-0.8	-4.3	-0.4	.
Cc1ccc(-c2cc(C(=O)O)c3ccccc3n2)s1	23.2	-2.9	-2.5	891.1*	-1.4
SMILES	ALR inh	HIF act	M18AAP inhibitor	SUMO Mot1 rescue	Mot1 SUMO dose
O=C(NC1CCN(C(=O)Nc2ccccc2Cl)CC1)c1ccccc1	-4.2	0.0	-1.4	18.6	.
COc1cc(C(=O)Oc2ccccc2/C=N/NC(=O)c2ccc(C)c(Cl)c2)cc(OC)c1OC	2.1	0.9	-2.1	85.6	.
COc1cccc(-c2n[nH]c(=S)n2Cc2ccco2)c1	-3.9	0.3	17.5	-12.2	.
CCOc1ccc2nc(C(C)O)[nH]c2c1 (stereo not given)	-7.6	-0.2	7.4	+	1.1
CC(C)C(O)(C(=O)NNc1ccccc1)C(C)C	31.8	-0.4	7.0	583.2*	0.6
CCCN(CCC)C(=O)CSc1ncccc1C(=O)O	-2.7	-0.2	14.7	398.9*	0.3
Cc1cc(C(F)(F)F)nc(SCC(=O)Nc2cc(C)on2)n1	-5.4	-0.5	0.7	+	0.2
Cc1ccc(N(C(C)C(=O)O)S(=O)(=O)c2c(C)n[nH]c2C)cc1 (stereo not given)	.	-0.1	1.0	530.7*	0.2
O=C(O)Cc1nn(Cc2ccc(Cl)cc2)c(=O)c2ccccc12	-30.2	-0.3	-5.5	-8.3	.
CCOC(=O)C1=C(N)c2ccccc2CC1C1CCCC1 (stereo not given)	-5.6	-0.8	-0.9	552.2*	0.1
CC(c1ccccc1)N1C(=O)c2ccc(C(=O)Nc3ccc(Br)cc3C(=O)O)cc2C1=O (stereo not given)	8.5	-0.5	-2.4	236.2	.
Brc1cccc(CNCC2CCCO2)c1 (stereo not given)	.	1.9	0.9	1.5	.
CCCc1ccc(S(=O)(=O)NCCc2ccncc2)cc1	-0.6	0.4	0.4	541.1*	0.3
COc1ccc(S(=O)(=O)N2CCN(C3CCCC(C)C3)CC2)cc1 (stereo not given)	.	-0.3	-5.4	26.5	.
COC(=O)c1ccccc1NC(=O)CSc1nnnn1CC(=O)O	.	-0.3	-3.5	616.1*	0.0
O=C(c1ccc(OC2CCN(Cc3ccccc3O)CC2)cc1)N1CCCCC1	1.1	-0.3	4.0	-8.2	.
CCn1c(SCC(=O)Nc2ccc(NC(=O)c3ccco3)cc2)nnc1-c1cccs1	-45.9	0.8	-7.6	+	0.4
Cc1ccc(OCC(COCc2ccccc2)NC(C)C)cc1 (stereo not given)	1.6	0.0	.	12.5	.
CS(=O)(=O)N1CCCC(C(=O)NCCCN2CCc3ccccc3C2)C1 (stereo not given)	-9.7	.	-10.8	-14.1	.
COCCn1c(=NC(=O)CSCC(=O)N2CCOCC2)sc2cc(C)ccc21	66.5	0.0	-0.2	-2.2	.
CCCCn1c(N)c(N(CC(C)C)C(=O)CSCC(=O)Nc2cccc(C)c2)c(=O)[nH]c1=O	-9.9	-0.2	.	366.3*	-0.1
CCCCOc1ccc(/C=C2/Sc3ccccc3C2=O)cc1	-9.1	-0.9	-8.9	99.6	.
C=CCn1c(=N)c(C(=O)NCCCOC)cc2c(=O)n3ccccc3nc21	-3.2	0.0	3.4	602.6*	0.2
